In PubChem BioAssay (EPA / NIEHS):
Activity calls are given as the source filed them. How the source made its calls: active means hit-call score of the fitted dose curve at least 0.9, where 1 is the maximum; inactive means score below 0.9.

Assay: ATG_CRE_CIS: Attagene CIS-FACTORIAL HepG2 Assay for human cAMP Responsive Element (CRE) binding protein 3 (AID 2282926)
Conditions: HepG2 CRE cis-reporter, Attagene multiplexed mRNA; actives raise or lower the signal
Outline: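 HepG2 cells transiently transfected with a multiplexed reporter library (CRE-driven unit among them) were dosed for 24 h. Reporter mRNA was quantified by RT-PCR, fluorescent labelling, HpaI digestion and capillary electrophoresis, with bidirectional fitting against DMSO baseline.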

Row | SMILES | outcome | AC50
1 | CC(=O)OCC(COC(C)=O)OC(C)=O | inactive | 
2 | Cc1ccc(C(C)(C)C)c(O)c1 |  | 147 µM (active)
3 | CCCCC(CC)COC(=O)CCCCCCCC(=O)OCC(CC)CCCC (stereo not drawn) | inactive | 
4 | S=c1[nH]c2ccccc2s1 | inactive | 
5 | O=C(O)c1cccnc1 | inactive | 
6 | COC(=O)[C@H]1[C@H]2C[C@@H]3c4[nH]c5cc(OC)ccc5c4CCN3C[C@H]2C[C@@H](OC(=O)c2cc(OC)c(OC)c(OC)c2)[C@@H]1OC |  | 21.9 µM (active)
7 | CC(C)(O)c1ccc(CNC(=O)c2cccnc2Oc2ccc(F)cc2)cc1 | inactive | 
8 | CN(C)CCCN(C)CCCN(C)C | inactive | 
9 | O=C(O)CN(CC(=O)O)CC(=O)O | inactive | 
10 | Oc1ccccc1O | inactive | 
11 | Cc1occc(=O)c1O | inactive | 
12 | CC(=O)[C@@]1(O)CC[C@H]2[C@@H]3CCC4=CC(=O)CC[C@]4(C)[C@H]3CC[C@@]21C | inactive | 
13 | CC(=O)CC(c1ccccc1)c1c(O)c2ccccc2oc1=O (stereo not drawn) | inactive | 
14 | CC1=C(C)S(=O)(=O)CCS1(=O)=O | inactive | 
15 | CCc1cc(C2=C(C(=O)O)N(c3ccccc3C(F)(F)F)S(=O)(=O)c3ccccc32)cc2c1OCO2 | inactive | 
16 | Oc1ccc(O)cc1 | inactive | 
17 | CC(C)c1cccc(C(C)C)c1NC(=O)NS(=O)(=O)c1cc(C(C)(C)O)co1 | inactive | 
18 | O=C1CCCCC1 | inactive | 
